We go through 94 sequences from the supplement of paper PMC3334620.

The full ranking holds about 33,000 sequences; the median of “E-score (-0.5 to 0.5)” is about -0.015, and the highest 2% start at about 0.3. The entries come from a sample that favours the highest values as a whole.

The experiment deals with T1, Abf1 (UniProt P14164).
T1 sequence: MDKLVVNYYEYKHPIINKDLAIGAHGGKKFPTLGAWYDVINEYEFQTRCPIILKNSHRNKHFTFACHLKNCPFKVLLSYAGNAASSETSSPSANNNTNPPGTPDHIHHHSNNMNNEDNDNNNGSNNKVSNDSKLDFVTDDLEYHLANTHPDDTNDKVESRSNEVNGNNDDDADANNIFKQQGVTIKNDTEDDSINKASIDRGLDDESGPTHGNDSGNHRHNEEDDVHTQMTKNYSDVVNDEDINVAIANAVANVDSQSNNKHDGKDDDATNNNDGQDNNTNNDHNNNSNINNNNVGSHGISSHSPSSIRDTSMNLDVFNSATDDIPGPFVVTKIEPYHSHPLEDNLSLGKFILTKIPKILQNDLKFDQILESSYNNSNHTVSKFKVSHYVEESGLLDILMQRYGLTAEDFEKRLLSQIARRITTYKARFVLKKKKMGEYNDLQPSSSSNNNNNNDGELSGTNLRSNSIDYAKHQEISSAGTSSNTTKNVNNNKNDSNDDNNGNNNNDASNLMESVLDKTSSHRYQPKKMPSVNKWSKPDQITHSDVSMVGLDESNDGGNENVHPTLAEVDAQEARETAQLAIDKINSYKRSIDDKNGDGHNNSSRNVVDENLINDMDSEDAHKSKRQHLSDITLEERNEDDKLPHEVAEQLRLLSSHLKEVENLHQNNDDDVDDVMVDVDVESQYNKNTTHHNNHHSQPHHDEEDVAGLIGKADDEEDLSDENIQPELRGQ
Put plainly: PBM E-score (8-mer binding enrichment) (E-score (-0.5 to 0.5)); higher = stronger / more preferred TF binding. Particulars: protein concentration: 200 nM; construct: GST-full length. Summed up:
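Using PURExpress in vitro transcription/translation, GST-tagged yeast transcription factors were made in full-length or DNA-binding-domain form. These were applied at about 100-200 nM to double-stranded universal all-10-mer Agilent arrays, and bound protein was detected with fluorescent anti-GST. Scans were normalised with masliner before the Universal PBM Analysis Suite assigned E-scores to ungapped eight-base words pooled with their reverse complements.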
As to CGCAAAAG, the “PBM E-score” value was found to be -0.0748.

As for ATATGGTG, the “PBM E-score” value is 0.0579.

AGGATTGG: the “PBM E-score” value came to -0.0614.

For the sequence GGGTGACC, the “PBM E-score” value is 0.188.

On to TCGTAGAA, for which the “PBM E-score” value is 0.393.

Regarding GAGAATAA, the “PBM E-score” value is 0.034.

Turning to CACAAAAA, the “PBM E-score” value is 0.0732.

With AGACGTGA, the “PBM E-score” value was 0.227.

Take AAAGAGGA: the “PBM E-score” value is -0.237.

Regarding CGGCGTCA, the “PBM E-score” value was -0.103.

Take ATCGGGTC: the “PBM E-score” value is -0.0582.

Take GAGTGATC: the “PBM E-score” value was 0.327.

On to AAACGATT, for which the “PBM E-score” value was 0.292.

For GCGGTTTA, the “PBM E-score” value is -0.161.

Consider AAATATCA, for which the “PBM E-score” value is 0.376.

With ATCTGAAG, the “PBM E-score” value was -0.1.

For CCAAACCG, the “PBM E-score” value amounted to -0.0285.

As to CATTATCC, the “PBM E-score” value was found to be 0.262.

Regarding CTCGTACC, the “PBM E-score” value stood at 0.184.

With CGTATGAC, the “PBM E-score” value was found to be 0.334.

On to CGTATAAG, for which the “PBM E-score” value stood at 0.349.

On to ACGGCGAT, for which the “PBM E-score” value worked out at 0.313.

In the case of CTAATCAC, the “PBM E-score” value turned out to be 0.251.

In the case of GCATATCC, the “PBM E-score” value was 0.179.

Regarding CTCGTACA, the “PBM E-score” value amounted to 0.342.

Regarding AATATCAC, the “PBM E-score” value was 0.441.

As for CGAATACG, the “PBM E-score” value is 0.189.

Take ACAGTGAC: the “PBM E-score” value is 0.259.

Regarding CTTATCAC, the “PBM E-score” value turned out to be 0.369.

ATCGTCTC: the “PBM E-score” value was 0.25.

Turning to CGTGGTAC, the “PBM E-score” value turned out to be 0.161.

For the sequence ACTCTTAA, the “PBM E-score” value amounted to -0.0406.

For the sequence CTCAGCCA, the “PBM E-score” value was found to be -0.0785.

For ACTGCACG, the “PBM E-score” value was -0.0217.

For GGTGACTA, the “PBM E-score” value is 0.149.

GTACGAAA: the “PBM E-score” value worked out at 0.376.

For the sequence CTATATCA, the “PBM E-score” value is 0.267.

For CCTAAACA, the “PBM E-score” value was -0.224.

For the sequence ATGATAAT, the “PBM E-score” value is 0.377.

Regarding ACGACGTG, the “PBM E-score” value was 0.232.

Consider ATAACGAG, for which the “PBM E-score” value was 0.24.

Consider GAGCCTAC, for which the “PBM E-score” value amounted to -0.171.

AAAGAACT: the “PBM E-score” value worked out at 0.0334.

In the case of CAATGCCC, the “PBM E-score” value was -0.0566.

As for ATACGAAG, the “PBM E-score” value is 0.328.

As for CCGAACGA, the “PBM E-score” value worked out at 0.251.

As to ATCACGGA, the “PBM E-score” value was 0.246.

With ATATAAAA, the “PBM E-score” value stood at 0.185.

Take TATTATCA: the “PBM E-score” value was found to be 0.34.

For ATGCTAAA, the “PBM E-score” value is 0.0969.

GCTGACAA: the “PBM E-score” value was 0.0133.

As to GAGTAAAA, the “PBM E-score” value is 0.0646.

For the sequence CCAACAGG, the “PBM E-score” value came to -0.363.

As to CGTCATAG, the “PBM E-score” value is 0.143.

GCCCGAGA: the “PBM E-score” value came to -0.194.

As for AAAGTATA, the “PBM E-score” value was 0.101.

With AACGGGGC, the “PBM E-score” value was -0.0372.

For GGCCGTAC, the “PBM E-score” value was found to be 0.367.

Take AGTCGTAC: the “PBM E-score” value amounted to 0.169.

For ATAATCAT, the “PBM E-score” value came out at 0.326.

For the sequence ATCGCCAC, the “PBM E-score” value came out at 0.275.

ATCGACTA: the “PBM E-score” value stood at 0.029.

On to AGTGTAAA, for which the “PBM E-score” value came to -0.00367.

AAGATAAC: the “PBM E-score” value stood at 0.171.

Take GCTATGCA: the “PBM E-score” value amounted to -0.102.

On to GCGACAAA, for which the “PBM E-score” value was 0.215.

Regarding CCTGACGA, the “PBM E-score” value was found to be 0.214.

Regarding GGGACGAA, the “PBM E-score” value was 0.0455.

As to CGTACACA, the “PBM E-score” value came out at 0.318.

ACGTACAA: the “PBM E-score” value is 0.218.

With ATCGTATA, the “PBM E-score” value is 0.326.

For GCATCACC, the “PBM E-score” value is -0.101.

On to GTCTCAAA, for which the “PBM E-score” value was 0.161.

On to TAGTGATA, for which the “PBM E-score” value worked out at 0.433.

On to AGAAGACT, for which the “PBM E-score” value turned out to be -0.0993.

With ATTGATCA, the “PBM E-score” value was 0.267.

With AGACCTAA, the “PBM E-score” value was -0.206.

With ATGGAGAA, the “PBM E-score” value is -0.0924.

As to AGCCCACA, the “PBM E-score” value was -0.0569.

Turning to CCAGCACA, the “PBM E-score” value came to -0.0686.

As to AACTGCGA, the “PBM E-score” value worked out at -0.0488.

As for CGTGGGAG, the “PBM E-score” value was 0.0501.

Turning to ATCGTAGA, the “PBM E-score” value is 0.28.

In the case of ATGACAAC, the “PBM E-score” value turned out to be 0.343.

As to GAGGGACA, the “PBM E-score” value was -0.103.

As for TAATGATA, the “PBM E-score” value worked out at 0.348.

In the case of ATGTCATA, the “PBM E-score” value came to 0.176.

For the sequence CCCGAGCC, the “PBM E-score” value came out at -0.299.

As to TCCGTACA, the “PBM E-score” value is 0.368.

Consider GCGGCGAA, for which the “PBM E-score” value turned out to be -0.106.

Turning to ACGGCGCT, the “PBM E-score” value is 0.09.

Turning to GGTGTACA, the “PBM E-score” value was -0.178.

In the case of CGGATGAA, the “PBM E-score” value was found to be 0.211.

As to ATAATCCG, the “PBM E-score” value worked out at -0.0846.
